# Test results published in PubChem BioAssay AID720580 (National Center for Advancing Translational Sciences (NCATS), 2013).
# Among all 330,000 compounds or so, about 1,500 (0.45%) were called active. Entries that show only a call come without a potency. Another 6% or so got no clear call; they are omitted. This is one part of a sample in which actives are shown more often than they occur. Calls come from the whole dose curve; tested in A549 cells.
# Experiment: qHTS for Stage-Specific Inhibitors of Vaccinia Orthopoxvirus: Venus Reporter Primary qHTS; note: nearly all actives have a fitted effect of over 30% in size
# Settings: Vaccinia virus Venus reporter expression, fluorescence; series mostly up to 36.5 µM
# Potency is the fitted concentration of half-maximal effect.
row,Compound,Potency
1,O=C(NC1CCCC1)C1c2ccccc2OCC(=O)N1Cc1ccccc1 (stereo not given),inactive
2,CC(=O)c1cccc(-c2cnc3c(NC=O)cc(-c4ccc(N(C)C)cc4)cn23)c1,inactive
3,CC(=O)/C(=N\Nc1ccc(Cl)cc1Cl)Sc1cccc2cccnc12,10 µM (active)
4,CC=CCn1c(SCCCc2ccccc2)nc2c1c(=O)[nH]c(=O)n2C,inactive
5,Nc1nc2c(Br)ccc(Br)c2cc1C(=O)NCCc1ccccc1,inactive
6,CN(C(=N)N)c1ccc(/C=C2\C=Cc3ccccc32)cc1,inactive
7,CCCNC(=O)C1(C)CCN(Cc2ccc(Cl)c(Cl)c2)C1 (stereo not given),inactive
8,CCOC(=O)[C@]12CCCC=C1N(CCC1=CCCCC1)C(=O)[C@H](CC(=O)N1CCOCC1)C2,inactive
9,CC(C)(C)NCC(O)COc1cccc2[nH]c(=O)[nH]c12 (stereo not given),inactive
10,CC(=O)c1cccc(-c2cnc3c(NC=O)cc(-c4cccc(C(=O)N(C)C)c4)cn23)c1,inactive
11,Cc1ccc(NC(=O)NC(=O)c2ccccc2)cc1F,inactive
12,CNC(=O)C(NC(=O)c1ccccc1)=C(C)C,inactive
13,COC(=O)Cc1ccc(OC2(C)CCN(Cc3ccc4c(c3)OCCO4)C2)cc1 (stereo not given),inactive
14,CCCC[C@@H]1CN=C(N)N1CCc1cc(C(F)(F)F)cc(C(F)(F)F)c1,10 µM (active)
15,CC(C)(C)CC(C)(C)NCC(O)COCCOc1ccc(Br)cc1 (stereo not given),10 µM (active)
16,CN1CCc2cc3c(cc2[C@H]1[C@@H]1OC(=O)c2c1ccc1c2OCO1)OCO3,inactive
17,CC1=C(C(=O)Nc2ccccc2)SCCO1,inactive
18,CCOC(=O)[C@]12CCC=C1N(CCC1=CCCCC1)C(=O)[C@H](CC(=O)NCc1ccc(C)o1)C2,inactive
19,Brc1ccc2nc(-c3ccccc3)c(Cc3ccccc3)n2c1,inactive
20,Clc1ccc(Cn2ncc3c(NCc4cccnc4)ncnc32)cc1,8.91 µM (active)
21,CC(C)(C)c1ccc(C(=O)C[N+]2(C)CCCc3ccccc32)cc1 (stereo not given),inactive
22,Cc1cccc(NC(=O)NC(=S)NC(=O)c2ccccc2)c1,10 µM (active)
23,COc1cccc(C(O)c2nc(-c3ccc(C)c(C)c3)cs2)c1 (stereo not given),inactive
24,COc1ccccc1Cc1c(-c2ccc(Cl)cc2)nc2ccc(Cl)cn12,inactive
25,CC(=O)c1ccc(-c2cnc3c(NC=O)cc(-c4cccc(NS(C)(=O)=O)c4)cn23)cc1,11.2 µM (active)

row,Compound,Potency
1,Cn1c(=O)[nH]c(=O)c2c1nc(N1CCN(C(c3ccccc3)c3ccccc3)CC1)n2CCO,12.6 µM (active)
2,O=C(Nc1ccccc1)c1ccc2c(c1)OCCCO2,inactive
3,COc1ccc(S(=O)(=O)N[C@@H]2C=C[C@@H](CC(=O)N3CCc4ccccc4C3)O[C@@H]2CO)cc1,inactive
4,CC(C)(C)NC(=O)C(CCc1ccccc1)n1c(=O)c(-c2ccccc2)nc2ccccc21 (stereo not given),inactive
5,CC(=O)OC1C2(CC3N4C(=O)C5(CO)SSC4(CC31O)C(=O)N5C)OC(C)C(C)(C)C2=O (stereo not given),3.16 µM (active)
6,COc1ccc(S(=O)(=O)N2CCCCC2c2cc(C(=O)NCc3ccc(F)cc3)no2)cc1 (stereo not given),inactive
7,OC(Cc1ccc2ccccc2n1)c1ccc(Cl)c(Cl)c1 (stereo not given),inactive
8,Cn1c(NN)nc2sc3c(c2c1=O)CCC3,inactive
9,CNc1cncc(-c2ccc(NS(C)(=O)=O)cc2)n1,inactive
10,CCN(CC)c1ncnc2c1ncn2[C@H]1CN(Cc2cccs2)C[C@@H](CO)O1,inactive
11,COc1ccc2c(c1O)-c1cccc3c1[C@@H](C2)N(C)CC3,inactive
12,COc1ccc(NC(=O)C2Cc3c(-c4ccc5c(c4)OCO5)ccnc3O2)cn1 (stereo not given),inactive
13,COc1ccc(-c2c(C)cc3oc(=O)cc(-c4ccccc4)c3c2C)cc1F,inactive
14,Cc1ccc(NC(=S)NC(=O)c2ccc(-c3ccccc3)cc2)cc1,inactive
15,Cc1ccc2nc(-c3ccccc3)c(CC3CCCCC3)n2c1,inactive
16,COC(=O)c1ccc2nc(-c3ccccc3)c(Cc3ccc(OC)cc3C)n2c1,inactive
17,Cc1cccc(C)c1NC(=O)C(c1cccc2ccccc12)n1c(=O)c(-c2ccco2)nc2ccccc21 (stereo not given),inactive
18,CCC(C)N(c1ccc(/C=C/c2ccnc3ccccc23)cc1)C(C)CC (stereo not given),inactive
19,CCCc1ccc(C(O)c2ncc(-c3cccc(OC)c3)[nH]2)cc1 (stereo not given),inactive
20,Cc1ccc(-c2nc3c(C)cc(Br)cn3c2Cc2ccccc2)cc1,inactive
21,CC1=C(C(=O)N(C(C)C)C(C)C)CC(CC(=O)NCCCCc2ccccc2)C(=O)N1CCC1=CCCCC1 (stereo not given),inactive
22,CN[C@H]1C[C@H]2c3cc(Oc4ccccc4C)ccc3CCN2C(=O)[C@H]1[C@H](C)O,inactive
23,CN(C)C(=O)c1coc2nc3ccccc3nc12,inactive
24,COc1ccc(-c2c(C)cc3oc(=O)cc(-c4ccccc4)c3c2C)cc1OC,inactive
25,Cc1ccc(C)c(-n2c(SCC(=O)O)nc3sc4c(c3c2=O)CCCC4)c1,inactive
